Here are results for 27 compounds from ChEMBL document CHEMBL4513141, “CO-ADD screening of NIH (USA) - Clinical Collection” (2021).

Entries with a potency or affinity are not part of this list.

In one assay the test system is Staphylococcus aureus. As to conditions: Concentration 20 uM; ASSAY_TEST Inhibition of Bacterial Growth; detection method Absorption (OD600); MEDIA CAMHB; plate type 384well; NBS; CORNING #3640; time 18 hr.
The next assay deals with Escherichia coli. As to conditions: Concentration 20 uM; ASSAY_TEST Inhibition of Bacterial Growth; detection method Absorption (OD600); MEDIA CAMHB; plate type 384well; NBS; CORNING #3640; time 18 hr.

In general, Inhibition refers to the change of the read-out against control, counted positive when it falls.

Consider `Cl.O=C1CN2Cc3c(ccc(Cl)c3Cl)N=C2N1` [ANAGRELIDE HYDROCHLORIDE], for which the Inhibition in the assay on Staphylococcus aureus was found to be 11.06%; in the assay on Escherichia coli, 7.21%.
`CC(C)(C)NC(=O)[C@@H]1C[C@@H]2CCCC[C@@H]2CN1C[C@@H](O)[C@H](Cc1ccccc1)NC(=O)[C@H](CC(N)=O)NC(=O)c1ccc2ccccc2n1.CS(=O)(=O)O` [SAQUINAVIR MESYLATE]: the Inhibition in the assay on Staphylococcus aureus is recorded as -19.12%; in the assay with Escherichia coli, 7.7%.
For `OCCN1CCN(CCCN2c3ccccc3Sc3ccc(Cl)cc32)CC1` [PERPHENAZINE] the same measures were 23.21% and 4.38%.
Consider `COCC1=C(C(=O)OC(C)OC(=O)OC(C)C)N2C(=O)[C@@H](NC(=O)/C(=N\OC)c3csc(N)n3)[C@H]2SC1` (some centres undefined) [CEFPODOXIME PROXETIL], for which the Inhibition in the assay with Staphylococcus aureus is -13.09%; in the assay on Escherichia coli, 5.31%.
For `CCCN(CCC)S(=O)(=O)c1ccc(C(=O)O)cc1` [PROBENECID] the same measures were 13.34% and 1.2%.
Turning to `C[n+]1ccccc1/C=N/O.[Cl-]` [PRALIDOXIME CHLORIDE], the Inhibition came out at 12.69% with Staphylococcus aureus and 4.53% with Escherichia coli.
Turning to `CCCNCC(O)COc1ccccc1C(=O)CCc1ccccc1` (centres undefined) [PROPAFENONE], the figures for the Inhibition in the assay with Staphylococcus aureus and in the assay with Escherichia coli were 9.33% and 8.72%, respectively.
Turning to `CC12CCC(=O)C=C1CCC1C2CCC2(C)C1CCC2(O)C(=O)CO` (centres undefined), the Inhibition with Staphylococcus aureus is recorded as 8.54%; in the assay on Escherichia coli it was -7.68%.
In the case of `CC(C)[N+](C)(CCOC(=O)C1c2ccccc2Oc2ccccc21)C(C)C.[Br-]` [PROPANTHELINE BROMIDE], the Inhibition in the assay with Staphylococcus aureus is given as 16.95%; in the assay with Escherichia coli it was 4.45%.
As for `CCc1cc(C(N)=S)ccn1` [ETHIONAMIDE], the Inhibition was 13.26% with Staphylococcus aureus and 2.06% with Escherichia coli.
For the compound `COC(=O)C1=C(C)NC(C)=C(C(=O)OCC(C)C)C1c1ccccc1[N+](=O)[O-]` (centres undefined) [NISOLDIPINE], the Inhibition with Staphylococcus aureus came out at 10.19%; in the assay with Escherichia coli, 14.24%.
For `CS(=O)(=O)O.Cc1ccc(NC(=O)c2ccc(CN3CCN(C)CC3)cc2)cc1Nc1nccc(-c2cccnc2)n1` [IMATINIB MESYLATE], the results for the Inhibition in the assay with Staphylococcus aureus and with Escherichia coli were 11.51% and 2.87%, respectively.
Consider `Nc1nc(=O)c2nc(CNc3ccc(C(=O)N[C@@H](CCC(=O)O)C(=O)O)cc3)cnc2[nH]1` [FOLIC ACID], for which the Inhibition is listed as 10.57% in the assay on Staphylococcus aureus and -0.13% with Escherichia coli.
For `CC(C)c1ccc2oc3nc(N)c(C(=O)O)cc3c(=O)c2c1` [AMLEXANOX] the same measures were 16.12% and 0.07%.
Regarding `CC=CC(=O)N(CC)c1ccccc1C`, the values for the Inhibition in the assay with Staphylococcus aureus and in the assay with Escherichia coli were 8.78% and 0.72%, respectively.
In the same order, the values of `CCCc1nc2c(C)cc(-c3nc4ccccc4n3C)cc2n1Cc1ccc(-c2ccccc2C(=O)O)cc1` are 33.03% and 4.91%.
Consider `CC(=O)OCC(=O)[C@@]12OC(C)(C)O[C@@H]1C[C@H]1[C@@H]3C[C@H](F)C4=CC(=O)C=C[C@]4(C)[C@@]3(F)[C@@H](O)C[C@@]12C` [FLUOCINONIDE], for which the Inhibition is 10.01% in the assay with Staphylococcus aureus and -2.15% in the assay on Escherichia coli.
In the case of `CC(C)(C)C(O)/C=C/c1ccc2c(c1)OCO2` (centres undefined) [STIRIPENTOL], the values for the Inhibition with Staphylococcus aureus and in the assay with Escherichia coli were 0.92% and 6.07%, respectively.
For `CC[C@@H]1C(=O)OC[C@@H]1Cc1cncn1C.Cl` [PILOCARPINE HYDROCHLORIDE], the Inhibition was 15.92% with Staphylococcus aureus and 5.77% in the assay with Escherichia coli.
Consider `CC(CCCCC(=O)Nc1ccc(C(F)(F)F)cc1)NCCc1c[nH]cn1.O=C(O)/C=C\C(=O)O.O=C(O)/C=C\C(=O)O` (centres undefined), for which the figures for the Inhibition in the assay on Staphylococcus aureus and in the assay on Escherichia coli were 7.23% and 3.85%, respectively.
As to `CC1(C)O[C@@H]2[C@@H](CO[C@@]3(COS(N)(=O)=O)OC(C)(C)O[C@@H]23)O1` [TOPIRAMATE], the Inhibition came to 3.5% with Staphylococcus aureus and 6.36% in the assay on Escherichia coli.
As for `Cc1c(C(=O)NN2CCCCC2)nn(-c2ccc(Cl)cc2Cl)c1-c1ccc(I)cc1`, the Inhibition in the assay with Staphylococcus aureus turned out to be 8.26%; with Escherichia coli, 1.46%.
For `O=C(O)COCCN1CCN(C(c2ccccc2)c2ccc(Cl)cc2)CC1` (centres undefined) [CETIRIZINE] the same measures were 14.64% and -0.91%.
For `O=C(O)c1cccnc1` [NIACIN], the results for the Inhibition with Staphylococcus aureus and with Escherichia coli were 1.53% and -3.09%, respectively.
Take `C[C@]12CCC(=O)C=C1CC[C@@H]1[C@@H]2C(=O)C[C@@]2(C)[C@H]1CC[C@]2(O)C(=O)CO` [CORTISONE]: the Inhibition in the assay with Staphylococcus aureus is recorded as 18.73%; with Escherichia coli, 3.83%.
For `CC(C)NCC(O)COc1ccc(COCCOC(C)C)cc1.CC(C)NCC(O)COc1ccc(COCCOC(C)C)cc1.O=C(O)/C=C/C(=O)O` (centres undefined) [BISOPROLOL FUMARATE] the same measures were 7.74% and 1.99%.
Turning to `C#C[C@]1(O)CC[C@H]2[C@@H]3CCc4cc(O)ccc4[C@H]3CC[C@@]21C` [ETHINYL ESTRADIOL], the Inhibition in the assay with Staphylococcus aureus was 1.21%; in the assay on Escherichia coli it was 3.7%.
